# Laboratory results: publication PMC7862700, “An all-to-all approach to the identification of sequence-specific readers for epigenetic DNA modifications on cytosine”
# Columns and labels:
# Assay in all cases: DAPPL (digital affinity profiling via proximity ligation, sequencing); 10 mM Tris-HCl pH 7.5, 50 mM NaCl, 1 mM DTT, 4% glycerol, room temperature, 30 min; GST-TFs on glutathione beads, 16-mer random dsDNA library, 0.1% formaldehyde crosslink after washing; high values mean tight binding
# ETV5 = ETV5 (Homo sapiens, UniProt P41161 1-510); details: protein: recombinant; tags: N-terminal GST; dsDNA, one strand shown
# Sequence of ETV5 (P41161 whole entry, the tested form may be a part): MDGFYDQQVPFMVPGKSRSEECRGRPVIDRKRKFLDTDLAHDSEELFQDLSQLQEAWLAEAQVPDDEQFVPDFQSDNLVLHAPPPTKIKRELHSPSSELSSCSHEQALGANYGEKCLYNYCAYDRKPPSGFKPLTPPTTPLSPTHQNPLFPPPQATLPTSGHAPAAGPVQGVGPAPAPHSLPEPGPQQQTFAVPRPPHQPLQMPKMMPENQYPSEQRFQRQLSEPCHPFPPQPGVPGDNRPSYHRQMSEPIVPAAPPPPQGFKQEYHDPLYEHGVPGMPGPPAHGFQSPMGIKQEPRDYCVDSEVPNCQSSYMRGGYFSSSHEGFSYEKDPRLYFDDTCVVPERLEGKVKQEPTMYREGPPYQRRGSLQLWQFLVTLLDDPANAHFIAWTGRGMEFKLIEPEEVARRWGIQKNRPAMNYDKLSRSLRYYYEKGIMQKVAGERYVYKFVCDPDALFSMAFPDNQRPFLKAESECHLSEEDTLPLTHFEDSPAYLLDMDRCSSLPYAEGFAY
# Outline: (§1)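 In yeast, human transcription factors were expressed with a GST fusion, then pulled down on glutathione beads and given DNA barcodes. Pooled with a tag-only sample, they were exposed to 200 nmole of a 16-mer random double-stranded DNA library (Tris/NaCl/DTT/glycerol buffer, room temperature, 30 min), washed, crosslinked with 0.1% formaldehyde, proximity-ligated using BsaI/T4 ligase for 1 h at 37 °C, PCR-amplified and read on an Illumina NextSeq500. Each hexamer's frequency of reads for a factor, divided by the matching frequency for the tag-only sample, gives the binding signal.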
# HSF1 = HSF1 (Homo sapiens, UniProt Q00613 1-529); details: protein: recombinant; tags: N-terminal GST; chain copies: 3; dsDNA, one strand shown
# Sequence of HSF1 (Q00613 whole entry): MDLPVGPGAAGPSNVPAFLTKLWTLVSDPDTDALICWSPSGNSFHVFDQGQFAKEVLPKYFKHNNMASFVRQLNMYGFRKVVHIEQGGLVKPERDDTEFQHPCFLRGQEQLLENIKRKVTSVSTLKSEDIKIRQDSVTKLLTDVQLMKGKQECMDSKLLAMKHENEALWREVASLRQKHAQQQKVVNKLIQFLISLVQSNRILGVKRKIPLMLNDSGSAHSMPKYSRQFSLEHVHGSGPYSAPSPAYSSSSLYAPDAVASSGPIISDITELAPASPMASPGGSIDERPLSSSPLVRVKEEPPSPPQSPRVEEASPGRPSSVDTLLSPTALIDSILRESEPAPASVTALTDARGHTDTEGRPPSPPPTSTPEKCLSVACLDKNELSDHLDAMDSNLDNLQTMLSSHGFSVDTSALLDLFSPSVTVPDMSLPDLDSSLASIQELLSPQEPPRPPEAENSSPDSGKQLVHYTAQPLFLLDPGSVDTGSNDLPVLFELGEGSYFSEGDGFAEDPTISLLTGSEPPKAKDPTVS
# Outline: as §1
# SPIC = biological target: T1, SPIC (Homo sapiens, UniProt Q8N5J4 1-248); details: protein: recombinant; tags: N-terminal GST; dsDNA, one strand shown
# T1 sequence: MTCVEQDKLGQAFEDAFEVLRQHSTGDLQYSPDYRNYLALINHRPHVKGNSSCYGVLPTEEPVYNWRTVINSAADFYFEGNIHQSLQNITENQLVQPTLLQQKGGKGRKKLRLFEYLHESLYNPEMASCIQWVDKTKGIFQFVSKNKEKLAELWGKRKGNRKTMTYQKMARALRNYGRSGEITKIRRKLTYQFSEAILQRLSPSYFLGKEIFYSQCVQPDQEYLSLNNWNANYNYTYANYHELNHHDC
# Outline: as §1
# ELF4 = ELF4 (Homo sapiens, UniProt Q99607 1-663); details: protein: recombinant; tags: N-terminal GST; dsDNA, one strand shown
# Sequence of ELF4 (Q99607 whole entry): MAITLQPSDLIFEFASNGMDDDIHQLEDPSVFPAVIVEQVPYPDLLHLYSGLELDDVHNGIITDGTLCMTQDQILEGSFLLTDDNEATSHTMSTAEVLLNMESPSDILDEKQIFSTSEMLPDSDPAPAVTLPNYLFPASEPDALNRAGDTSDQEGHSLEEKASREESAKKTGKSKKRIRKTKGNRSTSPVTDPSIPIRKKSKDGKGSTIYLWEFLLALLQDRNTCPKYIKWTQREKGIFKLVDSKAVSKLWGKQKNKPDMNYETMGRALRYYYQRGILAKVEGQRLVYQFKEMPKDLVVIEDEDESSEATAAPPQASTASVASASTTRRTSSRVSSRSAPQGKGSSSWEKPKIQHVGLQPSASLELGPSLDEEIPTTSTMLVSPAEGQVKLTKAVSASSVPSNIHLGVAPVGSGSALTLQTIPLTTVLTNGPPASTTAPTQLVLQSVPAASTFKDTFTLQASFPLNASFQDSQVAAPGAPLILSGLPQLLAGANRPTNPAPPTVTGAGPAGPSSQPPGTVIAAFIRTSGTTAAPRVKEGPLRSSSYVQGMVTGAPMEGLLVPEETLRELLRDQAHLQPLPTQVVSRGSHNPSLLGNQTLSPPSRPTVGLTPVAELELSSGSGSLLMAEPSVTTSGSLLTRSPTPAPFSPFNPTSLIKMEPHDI
# Outline: as §1
# ETV2 = biological target: T2, ETV2 (Homo sapiens, UniProt O00321 1-342); details: protein: recombinant; tags: N-terminal GST; dsDNA, one strand shown
# T2 sequence: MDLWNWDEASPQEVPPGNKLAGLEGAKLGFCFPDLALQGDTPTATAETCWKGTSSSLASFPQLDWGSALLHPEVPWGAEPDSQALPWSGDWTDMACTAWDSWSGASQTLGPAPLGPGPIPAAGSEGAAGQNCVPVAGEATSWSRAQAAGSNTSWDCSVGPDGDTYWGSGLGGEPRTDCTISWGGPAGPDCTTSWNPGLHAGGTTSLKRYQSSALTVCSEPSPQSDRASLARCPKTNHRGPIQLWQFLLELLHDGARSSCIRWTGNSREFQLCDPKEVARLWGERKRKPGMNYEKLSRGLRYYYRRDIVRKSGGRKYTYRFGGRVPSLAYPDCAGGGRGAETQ
# Outline: as §1
# ELF3 = biological target: T3, ELF3 (Homo sapiens, UniProt P78545 1-371); details: protein: recombinant; tags: N-terminal GST; dsDNA, one strand shown
# T3 sequence: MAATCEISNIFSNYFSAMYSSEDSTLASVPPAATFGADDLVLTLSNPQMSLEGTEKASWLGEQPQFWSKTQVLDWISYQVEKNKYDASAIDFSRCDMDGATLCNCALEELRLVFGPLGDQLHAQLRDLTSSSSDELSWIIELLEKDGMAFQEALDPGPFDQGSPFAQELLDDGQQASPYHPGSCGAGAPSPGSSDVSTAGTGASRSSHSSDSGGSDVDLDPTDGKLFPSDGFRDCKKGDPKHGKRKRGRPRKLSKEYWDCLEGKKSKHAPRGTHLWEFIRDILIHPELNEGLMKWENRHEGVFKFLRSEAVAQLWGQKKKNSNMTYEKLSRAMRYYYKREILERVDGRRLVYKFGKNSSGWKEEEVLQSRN
# Outline: as §1
# CRX = CRX (Homo sapiens, UniProt O43186 1-299); details: protein: recombinant; tags: N-terminal GST; dsDNA, one strand shown
# Sequence of CRX (O43186 whole entry): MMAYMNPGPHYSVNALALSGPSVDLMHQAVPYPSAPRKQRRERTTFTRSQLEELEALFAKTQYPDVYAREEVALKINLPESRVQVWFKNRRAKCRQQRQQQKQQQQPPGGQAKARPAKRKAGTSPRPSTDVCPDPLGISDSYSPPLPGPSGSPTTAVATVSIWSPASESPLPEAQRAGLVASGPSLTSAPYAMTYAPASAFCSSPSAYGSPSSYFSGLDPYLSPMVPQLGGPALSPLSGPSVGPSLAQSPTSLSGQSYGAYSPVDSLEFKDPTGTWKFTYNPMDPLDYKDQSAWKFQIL
# Outline: as §1
# ERF = biological target: T4, ERF (Homo sapiens, UniProt P50548 1-548); details: protein: recombinant; tags: N-terminal GST; dsDNA, one strand shown
# T4 sequence: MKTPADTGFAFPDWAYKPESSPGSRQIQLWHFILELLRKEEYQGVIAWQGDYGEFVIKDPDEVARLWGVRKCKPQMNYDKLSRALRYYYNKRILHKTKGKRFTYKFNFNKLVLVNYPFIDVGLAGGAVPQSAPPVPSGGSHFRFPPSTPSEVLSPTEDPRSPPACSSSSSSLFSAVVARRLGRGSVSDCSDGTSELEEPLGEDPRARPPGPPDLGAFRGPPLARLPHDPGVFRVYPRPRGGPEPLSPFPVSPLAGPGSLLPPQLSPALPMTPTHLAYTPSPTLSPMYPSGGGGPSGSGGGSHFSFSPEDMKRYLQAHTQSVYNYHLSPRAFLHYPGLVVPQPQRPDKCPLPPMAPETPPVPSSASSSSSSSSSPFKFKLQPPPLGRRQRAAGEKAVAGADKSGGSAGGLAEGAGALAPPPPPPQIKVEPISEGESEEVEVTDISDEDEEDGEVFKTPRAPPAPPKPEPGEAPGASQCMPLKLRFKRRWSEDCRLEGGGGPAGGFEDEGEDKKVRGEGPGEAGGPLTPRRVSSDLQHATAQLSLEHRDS
# Outline: as §1
# ETV3L = biological target: T5, ETV3L (Homo sapiens, UniProt Q6ZN32 1-361); details: protein: recombinant; tags: N-terminal GST; dsDNA, one strand shown
# T5 sequence: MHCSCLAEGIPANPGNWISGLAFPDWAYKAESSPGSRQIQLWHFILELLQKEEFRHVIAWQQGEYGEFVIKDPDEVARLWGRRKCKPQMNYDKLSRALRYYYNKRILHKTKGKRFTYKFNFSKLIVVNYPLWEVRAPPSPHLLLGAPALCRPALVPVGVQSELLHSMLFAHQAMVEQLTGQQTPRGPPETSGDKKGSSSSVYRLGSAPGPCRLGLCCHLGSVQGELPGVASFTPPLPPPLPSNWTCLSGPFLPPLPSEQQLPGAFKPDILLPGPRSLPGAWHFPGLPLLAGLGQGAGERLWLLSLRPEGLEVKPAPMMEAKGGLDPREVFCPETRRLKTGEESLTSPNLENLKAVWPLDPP
# Outline: as §1
# ETS2 = biological target: T6, ETS2 (Homo sapiens, UniProt P15036 1-469); details: protein: recombinant; tags: N-terminal GST; dsDNA, one strand shown
# T6 sequence: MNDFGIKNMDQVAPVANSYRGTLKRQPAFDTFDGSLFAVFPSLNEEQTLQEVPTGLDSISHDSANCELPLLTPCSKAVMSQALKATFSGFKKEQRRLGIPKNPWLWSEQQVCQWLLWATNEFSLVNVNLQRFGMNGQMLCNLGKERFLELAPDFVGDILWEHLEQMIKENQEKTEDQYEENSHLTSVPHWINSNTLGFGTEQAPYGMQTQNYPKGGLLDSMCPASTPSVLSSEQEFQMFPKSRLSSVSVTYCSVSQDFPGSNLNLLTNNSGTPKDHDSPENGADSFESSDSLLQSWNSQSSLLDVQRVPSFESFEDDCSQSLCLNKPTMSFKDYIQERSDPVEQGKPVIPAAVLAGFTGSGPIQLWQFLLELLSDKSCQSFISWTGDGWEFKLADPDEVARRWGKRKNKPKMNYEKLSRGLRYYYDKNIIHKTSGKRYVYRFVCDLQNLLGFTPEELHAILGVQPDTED
# Outline: as §1
# SPDEF = biological target: T7, SPDEF (Homo sapiens, UniProt O95238 1-335); details: protein: recombinant; tags: N-terminal GST; dsDNA, one strand shown
# T7 sequence: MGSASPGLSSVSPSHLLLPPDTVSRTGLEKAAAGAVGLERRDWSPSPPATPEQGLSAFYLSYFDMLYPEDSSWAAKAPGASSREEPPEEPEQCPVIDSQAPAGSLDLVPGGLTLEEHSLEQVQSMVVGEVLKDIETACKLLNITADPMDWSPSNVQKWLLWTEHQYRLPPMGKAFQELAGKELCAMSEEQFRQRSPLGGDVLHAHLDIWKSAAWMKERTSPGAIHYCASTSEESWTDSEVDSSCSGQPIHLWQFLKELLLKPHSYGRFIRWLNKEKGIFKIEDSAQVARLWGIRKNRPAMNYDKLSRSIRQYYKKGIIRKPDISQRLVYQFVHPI
# Outline: as §1
# ETV3 = biological target: T8, ETV3 (Homo sapiens, UniProt P41162-2 1-143); details: protein: recombinant; tags: N-terminal GST; dsDNA, one strand shown
# T8 sequence: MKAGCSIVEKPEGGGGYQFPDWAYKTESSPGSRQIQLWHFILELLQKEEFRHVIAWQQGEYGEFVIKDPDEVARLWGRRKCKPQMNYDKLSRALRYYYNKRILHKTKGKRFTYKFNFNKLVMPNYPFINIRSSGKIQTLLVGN
# Outline: as §1
# ETV6 = ETV6 (Homo sapiens, UniProt P41212 1-452); details: protein: recombinant; tags: N-terminal GST; dsDNA, one strand shown
# Sequence of ETV6 (P41212 whole entry): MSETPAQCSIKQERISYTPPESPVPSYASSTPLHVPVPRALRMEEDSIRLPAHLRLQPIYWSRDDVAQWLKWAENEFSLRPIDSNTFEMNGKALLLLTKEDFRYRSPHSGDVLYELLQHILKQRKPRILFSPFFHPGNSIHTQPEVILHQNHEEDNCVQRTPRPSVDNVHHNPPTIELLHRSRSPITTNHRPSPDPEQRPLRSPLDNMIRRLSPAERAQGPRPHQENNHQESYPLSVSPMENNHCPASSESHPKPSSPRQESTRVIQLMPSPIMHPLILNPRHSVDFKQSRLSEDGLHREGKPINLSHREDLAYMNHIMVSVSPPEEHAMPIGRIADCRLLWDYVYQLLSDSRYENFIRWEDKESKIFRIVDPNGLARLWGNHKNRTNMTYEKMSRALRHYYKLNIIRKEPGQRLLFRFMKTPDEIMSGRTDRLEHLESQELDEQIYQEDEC
# Outline: as §1
sequence,measurement,setting,value
TTTAGT,binding signal,ETV5,"1.04 fold enrichment (6-mer frequency, TF over GST control)"
same,binding signal,HSF1,"1.2 fold enrichment (6-mer frequency, TF over GST control)"
same,binding signal,SPIC,"1.15 fold enrichment (6-mer frequency, TF over GST control)"
same,binding signal,ELF4,"1.04 fold enrichment (6-mer frequency, TF over GST control)"
same,binding signal,ETV2,"1.23 fold enrichment (6-mer frequency, TF over GST control)"
same,binding signal,ELF3,"1.04 fold enrichment (6-mer frequency, TF over GST control)"
same,binding signal,CRX,"1.55 fold enrichment (6-mer frequency, TF over GST control)"
same,binding signal,ERF,"1.03 fold enrichment (6-mer frequency, TF over GST control)"
same,binding signal,ETV3L,"1.09 fold enrichment (6-mer frequency, TF over GST control)"
same,binding signal,ETS2,"1.04 fold enrichment (6-mer frequency, TF over GST control)"
same,binding signal,SPDEF,"1.04 fold enrichment (6-mer frequency, TF over GST control)"
same,binding signal,ETV3,"1.11 fold enrichment (6-mer frequency, TF over GST control)"
same,binding signal,ETV6,"1.12 fold enrichment (6-mer frequency, TF over GST control)"
